Measurements reported in PubChem BioAssay (NCATS).
Results filed as inconclusive are left out. Entries that show only a call come without a potency. Calls of active or inactive are those of the source. Calls follow the shape of the dose curve; as a rule, active = well fitted cell-killing curve with a large enough effect; inconclusive = small, poorly fitted or top-dose-only effect; inactive = no such curve, though single readings can be large or run the other way.
Potency is read from the fitted curve at half-maximal effect.

Experiment: qHTS of pediatric cancer cell lines to identify multiple opportunities for drug repurposing: Primary screen for NB1643 cells (AID 1347099); also: nearly all actives have a fitted effect of over 50% in size
Settings: NB1643 neuroblastoma viability, CellTiter-Glo luminescence, 48 h; series mostly up to 46 µM
Text: Drug repurposing or repositioning has been offered as a strategy for drug development in oncology programs. This approach has special potential for childhood cancers and other rare or orphan diseases, where the expected return on new drug development has been a disincentive to pharmaceuticals. […] In this project we exploit the poly-pharmacology of drugs to discover new indications via phenotypic screening of a panel of 19 well-characterized cell lines derived from solid tumors seen in children and adolescents. The goal is to identify approved drugs with previously unrecognized anticancer properties that has the potential to reveal new mechanisms and biological processes involved in carcinogenesis or drug resistance. We employed a titration-based paradigm (quantitative high-throughput screening or qHTS), where all compounds were tested at multiple concentrations for their effect on cell viability. Concentration-response curves (CRCs) were derived directly from the primary screen, and both potency and efficacy values were used to identify compounds with robust bioactivity profiles. We screened the NIH Chemical Genomics Center (NCGC) Pharmaceutical Collection (NPC) and Mechanism Interrogation Plate (MIPE) small molecule collections of approved and investigational compounds against these cell lines; and measured metabolically active cells after 48 hours of compound treatment as a proxy for cell viability. […] Assay Submitter: Nathalia J. Martinez, National Center for Advancing Translational Sciences, National Institutes of Health, Rockville, MD, USA; email: natalia.martinez@nih.gov Shen, M et al. Quantitative high-throughput phenotypic screening of pediatric cancer cell lines identifies multiple opportunities for drug repurposing. Oncotarget 2017 Dec 19;9(4):4758-4772. PMID 29435139.
The cells were obtained from University of North Carolina (UNC), Pediatric Preclinical Testing Program (PPT), and Coriell Institute (CI). qHTS cell viability assay: Cells were assayed in growth media at a density of 500-1,000 cells/well. Five microliters of cells were dispensed into 1,536-well, white, solid-bottom, TC-treated plates (Greiner Bio One) using a multidrop dispenser and incubated at 37 degrees C, 5% CO2, under a humidified atmosphere for 5 hours. Twenty-three nanoliters of compounds and controls (neutral control DMSO or positive control bortezomib at final concentration of 2.3 µM) were subsequently transferred by Kalypsys pintool. For primary screens, the MIPE collection was tested at 11-point dilutions (final concentrations range from 0.78 nM to 46 µM) and the NPC collection at 8-point dilutions (final concentrations range from 0.59 nM to 46 µM). Compounds tested in follow-up screens were assayed at 11-point dilutions. Cells were incubated for 48 hours, followed by addition of 3 µL of CellTiter-Glo (Promega). After a 15 min incubation at room temperature, samples were analyzed for luminescence intensity using a ViewLux High-throughput CCD imager equipped with clear filters.
For `CCCC(=O)O[C@]1(C(=O)CC)CC[C@H]2[C@@H]3CCC4=CC(=O)CC[C@]4(C)[C@H]3[C@@H](O)C[C@@]21C`, the Potency was “inactive”. With `O=C(OCC(O)CO)c1ccccc1Nc1ccnc2c(C(F)(F)F)cccc12` (stereo not given) the Potency was “inactive”. In the case of `O=C(O)c1cn(C2CC2)c2cc(Cl)c(F)cc2c1=O`, the Potency is reported as “inactive”. For `CC(C)=CCC/C(C)=C/CC/C(C)=C/C(=O)OCC(=O)[C@@]1(O)CC[C@H]2[C@@H]3CCC4=CC(=O)C=C[C@]4(C)[C@H]3[C@@H](O)C[C@@]21C`, the Potency was “inactive”. For `CC(NC(CCc1ccccc1)C(=O)O)C(=O)N1C(=O)N(C)CC1C(=O)O` (stereo not given), the Potency was “inactive”. For `CN(C(=O)C(Cl)Cl)c1ccc(OC(=O)c2ccco2)cc1`, the Potency was “inactive”. With `COc1ccccc1OCC1CNC(=O)O1` (stereo not given) the Potency was “inactive”. For `CCOC(=O)NNc1nncc2ccccc12`, the Potency was “inactive”. For `CCC1(c2cnc[nH]2)Cc2ccccc2C1`, the Potency was “inactive”. With `Cc1cc(O)c(C)c(C)c1O` the Potency was “inactive”. In the case of `CCCCC(O)/C=C(C)/C=C/C=C/C(=O)N1CCCC1=O` (stereo not given), the Potency is reported as “inactive”. With `N#CSCC(=O)O` the Potency was “inactive”. With `CC(=O)O[C@@H]1CC2C3CCc4cc(OC(=O)c5ccccc5)ccc4C3CCC2(C)[C@H]1OC(C)=O` (stereo not given in full) the Potency was “inactive”. For `Nc1c(NC/C=C\COc2cc(CN3CCCCC3)ccn2)c(=O)c1=O`, the Potency was “inactive”. In the case of `CCCCC(CC)CNC(=O)CC(C)OC(=O)CCC(=O)O` (stereo not given), the Potency is reported as “inactive”. In the case of `CO[C@@H]1[C@@H](OC)[C@H](C)[C@@](O)(CC(=O)O)O[C@H]1[C@H](C)[C@H]1O[C@@]2(CC[C@@](C)([C@H]3CC[C@@](C)([C@@H]4O[C@@H]([C@H]5O[C@](C)(O)[C@H](C)C[C@@H]5C)C[C@@H]4OC4C[C@H](OC)[C@@H](OC)[C@H](C)O4)O3)O2)C[C@H](O)[C@H]1C` (stereo not given in full), the Potency is reported as 841 nM (active). In the case of `C[C@@H]1CCC[C@H](C)N1CCCC(O)(c1ccccc1)c1ccccn1` (stereo not given in full), the Potency is reported as “inactive”. With `Cc1cc(=O)oc2cc(O[C@@H]3SC[C@@H](O)[C@H](O)[C@H]3O)ccc12` the Potency was “inactive”. With `OC(CCCN1CCCCC1)(c1ccccc1)c1ccccc1` the Potency was “inactive”. For `O=c1[nH]c2ccccc2c(=O)n1CCCl`, the Potency was “inactive”. For `CCCCC/C=C\C/C=C\CCCCCCCC(=O)NC(C)c1ccccc1` (stereo not given), the Potency was “inactive”. In the case of `CCOC(=O)c1ccc(OCCN2C[C@H](O)[C@@H](O)[C@H](O)[C@H]2CO)cc1`, the Potency is reported as “inactive”. For `CCN1CCN(c2cc(-c3ccc(F)cc3)c3c(n2)CCCCCC3)CC1`, the Potency was “inactive”. In the case of `Cc1ccc(-c2ccccc2C#N)cc1`, the Potency is reported as “inactive”. In the case of `OC1(c2ccccc2)CCNCC1`, the Potency is reported as “inactive”. For `CCOC(=O)C(=O)CCc1ccccc1`, the Potency was “inactive”. With `CCOc1c(N2CCOCC2)cnn(C)c1=O` the Potency was “inactive”. With `COc1cc(S(N)(=O)=O)cc(C(=O)O)c1OC` the Potency was “inactive”. In the case of `O=C(CS(=O)Cc1ccco1)NC/C=C\COc1cc(CN2CCCCC2)ccn1` (stereo not given), the Potency is reported as “inactive”. For `CC(C)C(=O)Nc1cccc(C2CN3CCSC3=N2)c1` (stereo not given), the Potency was “inactive”. In the case of `CCCc1ncc(C(=O)O)s1`, the Potency is reported as “inactive”. With `CC1CCCCN1CCCOC(=O)c1ccc(OC2CCCCC2)cc1` (stereo not given) the Potency was “inactive”. In the case of `O=C(O)[C@H](O)[C@@H](O)[C@H](O[C@@H]1O[C@H](CO)[C@H](O)[C@H](O)[C@H]1O)[C@H](O)CO`, the Potency is reported as “inactive”. In the case of `Nc1nnnn1-c1ccccc1`, the Potency is reported as “inactive”. In the case of `CCCCCCn1c(=O)c2c(ncn2C)n(C)c1=O`, the Potency is reported as “inactive”. With `CC(=O)/C=C/C=C1/C2CCC(C2)C1(C)C` (stereo not given) the Potency was “inactive”. In the case of `CCC[C@H](N[C@@H](C)C(=O)N1[C@H](C(=O)O)C[C@@H]2CCCC[C@@H]21)C(=O)OCC`, the Potency is reported as “inactive”. For `C[C@H]1C[C@@H]2[C@H]([C@@H](O)C[C@@]3(C)[C@H]2CC[C@]3(O)C(=O)CO)[C@@]2(C)C=CC(=O)C=C12`, the Potency was “inactive”. For `O=C(c1cc(O)c(O)c(O)c1)c1ccc(O)c(O)c1O`, the Potency was “inactive”. In the case of `CCOC(=O)O[C@]1(C(=O)OCCl)CC[C@H]2[C@@H]3CCC4=CC(=O)C=C[C@]4(C)[C@H]3[C@@H](O)C[C@@]21C`, the Potency is reported as “inactive”.
